Measured values reported in PubChem BioAssay (NCI).
The panel holds about 83,000 compounds, 20% with a hit somewhere; the sample as a whole holds those more often.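 Negative percent growth values reflect cell death: -40 means 40% of the cells present at the start died, and -100 means all died.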 The source made the active and inactive calls. The calls were made as follows: active = growth percent below 10; inactive = the rest.

Experiments:
Assay in all cases: NCI-60 one-dose screen, 48 h (100 = growth as untreated, 0 = no growth, -100 = all killed)
Details in all cases: 10 µM unless noted
SK-MEL-2 melanoma = tested on: SK-MEL-2 melanoma
EKVX NSCLC = tested on: EKVX NSCLC
SN12C renal = tested on: SN12C renal
UO-31 renal = tested on: UO-31 renal
TK-10 renal = tested on: TK-10 renal
ACHN renal = tested on: ACHN renal
CAKI-1 renal = tested on: CAKI-1 renal
A498 renal = tested on: A498 renal
CCRF-CEM leukemia = tested on: CCRF-CEM leukemia
MOLT-4 leukemia = tested on: MOLT-4 leukemia
SR leukemia = tested on: SR leukemia
RPMI-8226 leukemia = tested on: RPMI-8226 leukemia
OVCAR-8 ovarian = tested on: OVCAR-8 ovarian
OVCAR-5 ovarian = tested on: OVCAR-5 ovarian
OVCAR-4 ovarian = tested on: OVCAR-4 ovarian
SK-OV-3 ovarian = tested on: SK-OV-3 ovarian
IGROV1 ovarian = tested on: IGROV1 ovarian
OVCAR-3 ovarian = tested on: OVCAR-3 ovarian
HS 578T breast = tested on: HS 578T breast
NCI/ADR-RES ovarian = tested on: NCI/ADR-RES ovarian

Measured: growth

O=c1ccc2c(ccc3ncccc32)o1
inactive: SK-MEL-2 melanoma 112% | EKVX NSCLC 118% | SN12C renal 106% | UO-31 renal 77.1% | TK-10 renal 105% | ACHN renal 95.6% | CAKI-1 renal 90% | A498 renal 81.8% | CCRF-CEM leukemia 104% | MOLT-4 leukemia 92.7% | SR leukemia 103% | RPMI-8226 leukemia 112% | OVCAR-8 ovarian 105% | OVCAR-5 ovarian 104% | OVCAR-4 ovarian 111% | SK-OV-3 ovarian 104% | IGROV1 ovarian 109% | OVCAR-3 ovarian 108% | HS 578T breast 108% | NCI/ADR-RES ovarian 106%

Cc1ccc(C2(C)NC(=O)N(CC(=O)Nc3cccc(C)c3)C2=O)cc1 (stereo not given)
inactive: SK-MEL-2 melanoma 84.9% | EKVX NSCLC 101% | SN12C renal 100% | UO-31 renal 82% | TK-10 renal 106% | ACHN renal 98.6% | CAKI-1 renal 112% | A498 renal 123% | CCRF-CEM leukemia 112% | MOLT-4 leukemia 80.4% | RPMI-8226 leukemia 67.8% | OVCAR-8 ovarian 105% | OVCAR-5 ovarian 97.1% | OVCAR-4 ovarian 99.3% | SK-OV-3 ovarian 97.6% | IGROV1 ovarian 105% | OVCAR-3 ovarian 111% | HS 578T breast 102% | NCI/ADR-RES ovarian 94.8%
active: SR leukemia -22.7%

Cc1csc(Nc2nc(-c3cccc(Cl)c3)nc(C(Cl)(Cl)Cl)n2)n1
inactive: SK-MEL-2 melanoma 83.7% | SN12C renal 84.1% | UO-31 renal 39.6% | CCRF-CEM leukemia 95.5% | MOLT-4 leukemia 74% | SR leukemia 58.9% | RPMI-8226 leukemia 13.8% | OVCAR-8 ovarian 58.6% | OVCAR-5 ovarian 46.8% | OVCAR-4 ovarian 70.1% | SK-OV-3 ovarian 70.8% | IGROV1 ovarian 83.1% | HS 578T breast 43.5% | NCI/ADR-RES ovarian 51.6%
active: EKVX NSCLC 4.21% | TK-10 renal 3.91% | ACHN renal -21.7% | CAKI-1 renal 4.29% | A498 renal -18.6% | OVCAR-3 ovarian -18.4%

COc1ccc(Cn2cc3c(c2)-c2oncc2CC3)cc1
inactive: SK-MEL-2 melanoma 68% | EKVX NSCLC 66.3% | SN12C renal 77.8% | UO-31 renal 68.2% | TK-10 renal 101% | ACHN renal 99.2% | CAKI-1 renal 64% | A498 renal 57.7% | CCRF-CEM leukemia 35.2% | MOLT-4 leukemia 58% | SR leukemia 40.7% | RPMI-8226 leukemia 48.9% | OVCAR-8 ovarian 83.2% | OVCAR-5 ovarian 83.9% | OVCAR-4 ovarian 89.8% | SK-OV-3 ovarian 67.1% | IGROV1 ovarian 49.6% | OVCAR-3 ovarian 108% | HS 578T breast 70.9% | NCI/ADR-RES ovarian 33.7%

Oc1ccc(Cc2ccc(O)c3ncccc23)c2cccnc12
inactive: CAKI-1 renal 16.2% | CCRF-CEM leukemia 17.4% | MOLT-4 leukemia 11.8% | OVCAR-8 ovarian 12.6% | OVCAR-5 ovarian 21.6% | OVCAR-4 ovarian 14.2% | OVCAR-3 ovarian 14.1% | HS 578T breast 36.6% | NCI/ADR-RES ovarian 20.2%
active: SK-MEL-2 melanoma -17.9% | EKVX NSCLC 8.21% | SN12C renal 8.11% | UO-31 renal 1.7% | TK-10 renal -9.53% | ACHN renal -4.29% | A498 renal 5.58% | SR leukemia 9.74% | RPMI-8226 leukemia 8.21% | SK-OV-3 ovarian -17.2% | IGROV1 ovarian 7.8%

Nc1nc(=O)n([C@H]2CC=C(CO)O2)cc1F
inactive: SK-MEL-2 melanoma 102% | EKVX NSCLC 110% | SN12C renal 96.8% | UO-31 renal 91.5% | TK-10 renal 99.3% | ACHN renal 110% | CAKI-1 renal 94.6% | A498 renal 75.8% | CCRF-CEM leukemia 103% | MOLT-4 leukemia 90.5% | SR leukemia 86.1% | RPMI-8226 leukemia 101% | OVCAR-8 ovarian 99.7% | OVCAR-5 ovarian 89.3% | OVCAR-4 ovarian 107% | SK-OV-3 ovarian 101% | IGROV1 ovarian 95.2% | OVCAR-3 ovarian 104% | HS 578T breast 83.6% | NCI/ADR-RES ovarian 104%

CCN1C(=O)N(CC)C2C1NN=c1s/c(=C\c3ccc(F)cc3)c(=O)n12 (stereo not given)
active: CCRF-CEM leukemia 4.82% | OVCAR-8 ovarian 2.37% | OVCAR-3 ovarian -25.9% | NCI/ADR-RES ovarian 1.08%
inactive: SK-MEL-2 melanoma 55.3% | EKVX NSCLC 56.3% | SN12C renal 31.5% | UO-31 renal 41.7% | TK-10 renal 64.8% | ACHN renal 35.2% | CAKI-1 renal 33% | A498 renal 23.4% | MOLT-4 leukemia 14.3% | SR leukemia 11.1% | RPMI-8226 leukemia 21.3% | OVCAR-5 ovarian 33.1% | OVCAR-4 ovarian 46.4% | SK-OV-3 ovarian 37.2% | IGROV1 ovarian 23% | HS 578T breast 12.4%

C=C1/C(=C\C=C2/CCC[C@]3(C)[C@@H]([C@H](C)CCCC(C)(C)O)CC[C@@H]23)C[C@@H](OC(=O)CBr)C[C@@H]1O
inactive: SK-MEL-2 melanoma 99.7% | EKVX NSCLC 52.4% | SN12C renal 85.2% | TK-10 renal 88.2% | A498 renal 86.2% | OVCAR-8 ovarian 57.3% | OVCAR-5 ovarian 84.1% | OVCAR-4 ovarian 62.7% | SK-OV-3 ovarian 108% | HS 578T breast 66.6% | NCI/ADR-RES ovarian 81.2%
active: UO-31 renal -100% | ACHN renal -29.7% | CAKI-1 renal -30.4% | CCRF-CEM leukemia -50.7% | MOLT-4 leukemia -52.6% | SR leukemia -47.3% | RPMI-8226 leukemia -50.7% | IGROV1 ovarian -65.5% | OVCAR-3 ovarian -20.1%

O=C(/C=C/C12c3ccccc3C(c3ccccc31)C1C(=O)NC(=O)C12)c1cccs1 (stereo not given)
active: CCRF-CEM leukemia 0.0532% | RPMI-8226 leukemia 1.76% | OVCAR-3 ovarian -0.389%
inactive: SK-MEL-2 melanoma 38.5% | EKVX NSCLC 50.3% | SN12C renal 36.4% | UO-31 renal 42.6% | TK-10 renal 48.7% | ACHN renal 45.8% | CAKI-1 renal 52.2% | A498 renal 46.9% | MOLT-4 leukemia 10.5% | SR leukemia 20.3% | OVCAR-8 ovarian 18.4% | OVCAR-5 ovarian 48% | OVCAR-4 ovarian 60% | SK-OV-3 ovarian 59.1% | IGROV1 ovarian 37% | HS 578T breast 36.2% | NCI/ADR-RES ovarian 26.6%

CO[C@]12C=C/C(=C(/C(=O)OCc3cccnc3)C(=O)CCCCCCCC[C@]3(OC)C=C/C(=C(/C(=O)OCc4cccnc4)C(=O)CCCCCCCC1)O3)O2
inactive: HS 578T breast 30.6%
active: SK-MEL-2 melanoma -44.8% | EKVX NSCLC -53.8% | SN12C renal -46.1% | UO-31 renal -40.7% | TK-10 renal -13.8% | ACHN renal -73.6% | CAKI-1 renal -29.7% | A498 renal -88.4% | CCRF-CEM leukemia -23.2% | MOLT-4 leukemia -13.1% | SR leukemia -20.7% | RPMI-8226 leukemia -30.4% | OVCAR-8 ovarian 7.77% | OVCAR-5 ovarian -52.1% | OVCAR-4 ovarian -65.6% | SK-OV-3 ovarian -0.89% | IGROV1 ovarian -66.7% | OVCAR-3 ovarian -95.5% | NCI/ADR-RES ovarian -23.9%

Nc1ncc(-c2ccc3ncnc(N4CCc5cc(F)c(Cl)cc54)c3c2)cc1C(F)(F)F
active: UO-31 renal -2.54% | TK-10 renal 9.32% | CAKI-1 renal -8.15% | A498 renal -50.2% | MOLT-4 leukemia 8.68% | SR leukemia -8.86% | IGROV1 ovarian -42.6% | HS 578T breast -4.39%
inactive: SK-MEL-2 melanoma 27.7% | EKVX NSCLC 14.8% | SN12C renal 24.8% | ACHN renal 17.2% | CCRF-CEM leukemia 28.2% | RPMI-8226 leukemia 16.4% | OVCAR-8 ovarian 33.1% | OVCAR-5 ovarian 20.8% | OVCAR-4 ovarian 33.4% | SK-OV-3 ovarian 31.9% | OVCAR-3 ovarian 31.7% | NCI/ADR-RES ovarian 19.5%

Cc1ccccc1NC(=O)c1sc2nc3c(cc2c1N)CCCC3
inactive: SK-MEL-2 melanoma 26.4% | EKVX NSCLC 45.8% | SN12C renal 37.3% | UO-31 renal 45.2% | TK-10 renal 57.5% | ACHN renal 51.2% | CAKI-1 renal 51% | CCRF-CEM leukemia 20.9% | MOLT-4 leukemia 27.4% | SR leukemia 14.3% | RPMI-8226 leukemia 21.3% | OVCAR-8 ovarian 29.7% | OVCAR-5 ovarian 81.6% | OVCAR-4 ovarian 61.8% | SK-OV-3 ovarian 25.1% | IGROV1 ovarian 57% | OVCAR-3 ovarian 11.3% | HS 578T breast 55.8% | NCI/ADR-RES ovarian 26.5%
active: A498 renal -3.82%

Cc1ccc(S(=O)(=O)N(CCC(=O)O)c2ccccc2)cc1
inactive: SK-MEL-2 melanoma 109% | EKVX NSCLC 108% | SN12C renal 109% | UO-31 renal 106% | TK-10 renal 119% | ACHN renal 106% | CAKI-1 renal 93.9% | A498 renal 81.3% | CCRF-CEM leukemia 94.4% | MOLT-4 leukemia 106% | SR leukemia 99.3% | RPMI-8226 leukemia 93.2% | OVCAR-8 ovarian 101% | OVCAR-5 ovarian 111% | OVCAR-4 ovarian 114% | SK-OV-3 ovarian 105% | IGROV1 ovarian 123% | OVCAR-3 ovarian 110% | HS 578T breast 121% | NCI/ADR-RES ovarian 110%

CCOC(=O)c1ccc2c(c1)c1c(C)c3cnccc3c(C)c1n2C
active: SK-MEL-2 melanoma -89% | EKVX NSCLC -13.4% | SN12C renal -58.2% | UO-31 renal -53.6% | TK-10 renal -65.3% | ACHN renal -95% | CAKI-1 renal -25% | A498 renal -78.7% | CCRF-CEM leukemia -2.56% | MOLT-4 leukemia 2.2% | RPMI-8226 leukemia -29.7% | OVCAR-8 ovarian -21.5% | OVCAR-5 ovarian -46.7% | OVCAR-4 ovarian -14.8% | SK-OV-3 ovarian -21.4% | IGROV1 ovarian -62.7% | OVCAR-3 ovarian -47.5% | HS 578T breast -27.6% | NCI/ADR-RES ovarian -33.1%
inactive: SR leukemia 14.9%

CO[C@H]1CC(c2ccc[nH]2)=N[C@]12O[C@@H](C)C[C@@H]1CCCCCCCc3ccc([nH]3)[C@H]12
active: SK-MEL-2 melanoma -16.2% | UO-31 renal -15.6% | ACHN renal 8.05% | CAKI-1 renal 9.32% | SR leukemia 9.34% | RPMI-8226 leukemia -1.79%
inactive: EKVX NSCLC 29.4% | SN12C renal 33.6% | TK-10 renal 15% | A498 renal 57.4% | CCRF-CEM leukemia 22.7% | MOLT-4 leukemia 20.6% | OVCAR-8 ovarian 14.8% | OVCAR-5 ovarian 29.7% | OVCAR-4 ovarian 29.2% | SK-OV-3 ovarian 30% | IGROV1 ovarian 28.9% | OVCAR-3 ovarian 29.2% | HS 578T breast 29.2% | NCI/ADR-RES ovarian 17.1%
